About 4,300 (8.3%) of roughly 52,000 compounds were called active. Cut-off read from the data, not from the text of the source: active = survival mostly below about 52% (no sharp cut-off); inactive = mostly above about 56%. Many of the other results were omitted from the sample, so actives are more common in it than they were.
Each molecule was assayed on DeltatarO mutant (assay: growth inhibition of S. aureus wild type versus tarO mutant, primary screen, teichoic acid synthesis inhibitors, RN4220, OD600 (AID 463173)). Conditions: OD600, 18 h, hits give low values, screened at 18.75 µg/mL (by protocol).
`COc1ccc(N2CCN(c3cc(C)nc4nc(-c5ccc(C)cc5)nn34)CC2)cc1` was tested, and the survival was 53% (inactive).
With `CCOC(=O)c1cn(CC(=O)Nc2ccc(OC)cc2OC)nn1` the survival was 83% (inactive).
`CCn1nnc2cc(C(=O)Nc3ccc(C)c(Cl)c3)ccc21` was tested, and the survival was 54% (inactive).
`Cc1cccc(OCCn2c(-c3ccc(Cl)cc3)nc3ccccc3c2=O)c1C` was tested, and the survival was 77% (inactive).
For `O=C(CN1CCCN(Cc2ccccc2Cl)S1(=O)=O)NCc1ccccc1`, the survival was 94% (inactive).
For `CC1=C(c2cccc(Cl)c2)S(=O)(=O)NC1=NCc1ccccc1C`, the survival was 99% (inactive).
`Cc1cccc(CC(=O)NC2CC(=O)N(c3ccccc3)C2)c1` (stereo not given) was tested, and the survival was -5% (active).
In the case of `Cc1ccc(N2CC(c3nnc(NC(=O)c4ccco4)s3)CC2=O)cc1Cl` (stereo not given), the survival is reported as 77% (inactive).
In the case of `O=S(=O)(NCC(c1ccco1)S(=O)(=O)c1cccs1)c1ccc(Cl)cc1` (stereo not given), the survival is reported as 92% (inactive).
For `CCN1CCN(c2cc(C)c3cc(NC(=O)c4ccccc4F)ccc3n2)CC1`, the survival was 43% (active).
For `Cc1ccc2nc(-c3ccc(NC(=O)COc4ccc(Br)cc4Br)cc3)sc2c1`, the survival was 104% (inactive).
In the case of `c1coc(-c2nc3ccccn3c2Nc2ccc3c(c2)OCCO3)c1`, the survival is reported as 53% (active).
`Cc1ccc(C)c(NC(=O)CCc2c(C)nn(-c3ccc(N4CCCC4)nn3)c2C)c1` was tested, and the survival was 67% (inactive).
In the case of `Cc1ccc(-n2nc(C)c3c(C(=O)NCCc4ccccc4)cc(C)nc32)cc1`, the survival is reported as 70% (inactive).
With `CCOc1ccc(-n2nc(CO)c(C(=O)NCc3ccc(Cl)cc3)n2)cc1` the survival was 43% (active).
For `CCSc1nnc(NC(=O)c2cc(=O)c3cc(C)ccc3o2)s1`, the survival was 86% (inactive).
For `COc1cccc(C(c2c(O)cc(C)n(Cc3ccco3)c2=O)N2CCC(C)CC2)c1` (stereo not given), the survival was 74% (inactive).
For `COc1ccc(OC)c(C2C(C(=O)N3CCCCC3)=C(C)Nc3nc4ccccc4n32)c1` (stereo not given), the survival was 63% (inactive).
With `CCCNS(=O)(=O)c1cc(-c2nn3c(C)nnc3c3ccccc23)ccc1C` the survival was 61% (inactive).
In the case of `CCOC(=O)c1ccc(NC(=O)c2c(NCc3cccs3)sc3c2CCCCC3)cc1`, the survival is reported as 104% (inactive).
In the case of `CC1=C(C(=O)Nc2ccc(F)cc2F)C2(CCCCCC2)OC1=O`, the survival is reported as 83% (inactive).
In the case of `O=C(CSc1nc2c([nH]c3ccccc32)c(=O)n1-c1cccc(C(F)(F)F)c1)N1CCc2ccccc21`, the survival is reported as 78% (inactive).
With `CCOc1ccc(C(=O)Nc2cccc(-c3nc4cccnc4s3)c2C)cc1OCC` the survival was 90% (inactive).
In the case of `COc1ccc2c(c1)c1c(c(=O)n(Cc3ccccc3)c(=O)n1CC(=O)Nc1ccccc1F)n2C`, the survival is reported as 109% (inactive).
In the case of `CCSc1ncc(Cl)c(C(=O)Nc2c(C(=O)Nc3cccc(C)c3)oc3ccccc23)n1`, the survival is reported as 109% (inactive).
